Data as given in PubChem BioAssay AID588763 (NMMLSC, 2011).
Entries with a potency or affinity are not part of this list. A number with no mark means an inactive call. Active and inactive are the calls of the source. How the calls were made is not given here.

molecular target: Beta-2 adrenergic receptor (Homo sapiens) (UniProt P07550); assay: ADRB2 activation measured by internalization – cell-based, FAP fluorogen, flow cytometry, cherry pick 1, dose response (AID 588763); conditions: AM2.2-beta2AR cells, 90 min; series mostly up to 33 µM; activation (receptor internalization): at the top concentration
Sequence (P07550 whole entry, looked up): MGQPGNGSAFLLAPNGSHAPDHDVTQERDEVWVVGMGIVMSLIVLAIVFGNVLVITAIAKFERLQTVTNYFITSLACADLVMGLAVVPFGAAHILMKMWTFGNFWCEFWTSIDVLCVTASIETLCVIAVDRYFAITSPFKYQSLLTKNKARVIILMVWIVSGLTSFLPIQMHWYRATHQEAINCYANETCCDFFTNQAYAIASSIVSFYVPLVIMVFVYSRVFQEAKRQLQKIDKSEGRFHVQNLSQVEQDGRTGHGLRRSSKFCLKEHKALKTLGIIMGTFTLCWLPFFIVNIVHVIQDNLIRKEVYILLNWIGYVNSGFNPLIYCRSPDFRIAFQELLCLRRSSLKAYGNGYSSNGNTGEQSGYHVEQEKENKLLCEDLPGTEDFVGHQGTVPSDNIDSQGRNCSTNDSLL

Compound	activation (receptor internalization) [%]	outcome
CC(CCc1ccccc1)NC(C)C(O)c1ccc(O)cc1 (stereo not drawn)	-5.05	–
COc1ccc(C(O)CNC(C)C)c(F)c1OC (stereo not drawn)	-16.5	–
COc1cc(C(O)CNC(C)C)cc(F)c1OC (stereo not drawn)	-4.23	–
COc1ccc(OC)c2c1CCC1NCCOC21 (stereo not drawn)	-6.85	–
COc1ccc(OC)c(C(O)C2CCCCN2)c1 (stereo not drawn)	-1.51	–
CCNCC(O)c1cccc(O)c1 (stereo not drawn)	19.5	–
COc1ccc(OC)c([C@@H](O)[C@H](C)NC(C)(C)C)c1	–	inactive
CC(NCc1ccc(Cl)c(Cl)c1)C(O)c1ccccc1 (stereo not drawn)	10.7	–
